Several values for one entry are separate records, joined by “and”; a condition that tells them apart may be missing. Identical values can stand only once. Records with an inconclusive call do not appear. Activity calls are given as the source filed them. Calls come from the whole dose curve; as a rule, active = well fitted inhibition curve with a large enough effect in the repeat runs; inconclusive = weak or mixed curves; inactive = no such curve, though single readings can be large or run the other way.
target: Cytochrome P450 2C19 (Homo sapiens) (UniProt P33261); assay: Cytochrome P450 Family 2 Subfamily C Member 19 (CYP2C19) small molecule antagonists: luciferase reporter qHTS assay (AID 1671197); settings: P450-Glo CYP2C19 enzyme, luciferin luminescence, 1 h; series mostly up to 115 µM; activity change, negative = inhibition: at the top concentration; note: nearly all actives have a fitted effect of over 65% in size
Excerpt: National Center for Advancing Translational Sciences [NCATS]
U.S. Environmental Protection Agency [EPA]
National Institutes of Environmental Health Sciences [NIEHS]
National Toxicology Program [NTP]
U.S. Food and Drug Administration [FDA]
Cytochrome P450 (CYP) enzymes are membrane-bound hemeproteins that play a key role in metabolism of drugs and xenobiotics. Evaluation of the effect of chemicals on CYP isozymes is useful to minimize the adverse drug reactions and toxicities in drug development process. Tox21 chemicals were tested for their effect on CYP enzyme activities by using P450-Glo (TM) screening systems (Promega Corporation, Madison, WI). These systems provide a luminescent method containing proluciferin substrates and are converted to luciferin products by CYP isozymes. The luciferin products formed are detected with a luciferin detection reagent, and the amount of light produced is proportional to CYP activity. P450-Glo (TM) CYP2C19 screening system (Catalog. No. V9880) was used to detect the compounds that interfere in CYP2C19 activity. The positive control compound used for CYP2C19 assay is ketoconazole (Sigma-Aldrich, St. Louis, MO).
Tox21 Assay Protocol Summary:
Two ul of enzyme-substrate mix was dispensed into medium binding white/solid 1536-well plates (Greiner Bio-One North America Inc., Monroe, NC) using a BioRaptr Flying Reagent Dispenser (FRD, Beckman Coulter, Brea, CA). Compounds dissolved in DMSO and positive control (ketoconazole) were transferred to the assay plates at 23 nl using a Pintool station (Wako, San Diego, CA). The assay plates were incubated at room temperature for 10 min. Then 2 ul of NADPH regeneration solution was added to each well of the assay plates using an FRD and incubated at 37C for 1 h. The reaction was stopped by adding 4 ul of detection reagent using an FRD and after 20 min incubation at room temperature the luminescence signal was measured using a ViewLux plate reader (Perkin Elmer, Shelton, CT). Data were expressed as relative luminescence units.
% is set by controls: 0 for no effect and ±100 for the full control effect; potency is the fitted concentration of half-maximal effect.

Chain of Cytochrome P450 2C19 (Homo sapiens) (P33261 whole entry, looked up): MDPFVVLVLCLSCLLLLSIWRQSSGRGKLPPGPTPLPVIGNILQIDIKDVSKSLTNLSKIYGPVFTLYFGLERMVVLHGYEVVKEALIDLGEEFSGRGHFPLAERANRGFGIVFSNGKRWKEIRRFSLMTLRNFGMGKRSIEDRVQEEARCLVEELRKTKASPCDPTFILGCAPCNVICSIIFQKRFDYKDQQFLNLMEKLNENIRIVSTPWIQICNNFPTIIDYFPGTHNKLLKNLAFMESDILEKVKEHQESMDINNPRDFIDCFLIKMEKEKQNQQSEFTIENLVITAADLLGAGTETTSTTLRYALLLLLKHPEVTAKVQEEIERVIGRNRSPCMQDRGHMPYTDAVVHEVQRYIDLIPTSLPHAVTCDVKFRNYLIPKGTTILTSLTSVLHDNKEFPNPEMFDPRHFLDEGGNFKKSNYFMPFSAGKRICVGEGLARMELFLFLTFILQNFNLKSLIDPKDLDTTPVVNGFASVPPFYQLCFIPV

| Structure (SMILES) | Potency | activity change, negative = inhibition |
| --- | --- | --- |
| c1ccc(Sc2ccccc2)cc1 | 7.1 µM (active) | – |
| O=C(c1ccccc1)c1cc(Cl)ccc1O | 1.9 µM (active) | – |
| CCCC(C)CCC(C)=O (stereo not given) | – | 3.89% (inactive) |
| N#CSCSc1nc2ccccc2s1 | 39.9 µM (active) | – |
| CCCN(CCc1cccs1)[C@H]1CCc2c(O)cccc2C1 | 2.45 µM (active) | – |
| CSc1c(Cl)c(Cl)c(Cl)c(Cl)c1Cl | – | -0.545% (inactive) |
| CCOB(OCC)OCC | – | -4.21% (inactive) |
| CC(C)c1ccccc1N | 39.9 µM (active) | – |
| COc1cc(C(=O)NS(=O)(=O)c2ccccc2C)ccc1Cc1cn(C)c2ccc(NC(=O)OC3CCCC3)cc12 | – | 22.7% [at 52.9 µM] (inactive) |
| c1cc2c3c(c1)ccc1cccc(c13)C2 | 40.8 µM (active) | – |
| CCOC(=O)CC(C)O (stereo not given) | – | -4.46% (inactive) |
| CC[N+](CC)(CC)Cc1ccccc1 | – | 1.77% (inactive) |
| CCCCCCCCCCCC(=O)N(CC)CC | – | -5.03% (inactive) |
| CCc1ccc(C)nc1 | – | 7.6% (inactive) |
| C=CC(C)C#N (stereo not given) | – | -0.342% (inactive) |
| c1ccc2c(c1)CCC2 | – | -13.2% (inactive) |
| Cc1c(C(=O)O)cccc1[N+](=O)[O-] | – | 12.9% (inactive) |
| CC(=O)c1ccccc1N | – | 4.95% (inactive) |
| CC1=C(/C=C/C(C)=C/C=C/C(C)=C/C(=O)Nc2ccc(O)cc2)C(C)(C)CCC1 | 41 µM (active) and 27.5 µM (active) | – |
| COc1cccc(O)c1 | – | -27.7% (inactive) |

| Structure (SMILES) | Potency | activity change, negative = inhibition |
| --- | --- | --- |
| CCN(CC)CCOC(=O)C1(C2CCCCC2)CCCCC1 | – | -24.1% [at 52.9 µM] (inactive) |
| CC1=CCC(=O)O1 | – | -4.13% (inactive) |
| C=CC(=O)OCCOCC(CC)(COCCOC(=O)C=C)COCCOC(=O)C=C | 23.4 µM (active) | – |
| CO[Si](CCCNCCNCCN)(OC)OC | – | -6.75% (inactive) |
| CCc1c(Br)c(Br)c(Br)c(Br)c1Br | – | 4.98% (inactive) |
| CO[C@H]1C=CO[C@@]2(C)Oc3c(C)c(O)c4c(O)c(cc(O)c4c3C2=O)NC(=O)/C(C)=C\C=C/[C@H](C)[C@H](O)[C@@H](C)[C@@H](O)[C@@H](C)[C@H](OC(C)=O)[C@@H]1C | 20.2 µM (active) | – |
| c1cc[nH]c1 | – | 0.958% (inactive) |
| CC(C)(C)C1=CC(=O)C=C(C(C)(C)C)C1=O | 3.17 µM (active) | – |
| Cc1occc1SSc1ccoc1C | – | -21.8% (inactive) |
| Clc1nc2ccccc2s1 | – | 1.58% (inactive) |
| COc1ccc(-n2nc(CCC(=O)N(C)O)cc2-c2ccc(Cl)cc2)cc1 | 8.71 µM (active) | – |
| CC(C)=CCCC(C)O (stereo not given) | – | 2.6% (inactive) |
| O=C(Nc1ccc(Cl)cc1)Nc1ccc(Cl)c(C(F)(F)F)c1 | 17.4 µM (active) | – |
| C[Si](C)(C)Cl | – | 15.9% (inactive) |
| CCCC(=O)OCC(COC(=O)CCC)OC(=O)CCC | 20 µM (active) | – |
| CO[Si](CCC1CCC2OC2C1)(OC)OC (stereo not given) | – | 11.2% (inactive) |
| CCOC(OCC)C(=O)c1ccccc1 | – | -8.56% (inactive) |
| CCCCCCS | – | 11.2% (inactive) |
| CN(C)c1ccc(N=Nc2ccccc2C(=O)O)cc1 | 35.6 µM (active) | – |
| O=C(Oc1ccccc1)c1cccc(C(=O)Oc2ccccc2)c1 | 2.98 µM (active) | – |
